Results reported in PubChem BioAssay (EPA / NIEHS).
Records with an inconclusive call do not appear. Calls of active or inactive are those of the source. Rule for the calls: active = hit-call score of the fitted dose curve at least 0.9, where 1 is the maximum; inconclusive = response in the unintended direction; inactive = score below 0.9.

Test: Tanguay_ZF_120hpf_CFIN_legacy: (Legacy) Oregon State University Tanguay Lab 120 Hour Post-fertilization zebrafish Assay for Caudal Fin Malformation (AID 2283649)
Experimental: Tanguay_ZF_120hpf_legacy is a whole embryo, multiplexed endpoint assay using zebrafish larvae exposed for 120 hours post fertilization on a 96-well plate.Tanguay_ZF_120hpf_CFIN_legacy is one of one assay component(s) measured or calculated from the Tanguay_ZF_120hpf_legacy assay. It is designed to make measurements of zebrafish development as detected with brightfield microscopy of developing zebrafish embryos.Data from the assay component Tanguay_ZF_120hpf_CFIN_legacy was analyzed into 1 assay endpoints. This assay endpoint, Tanguay_ZF_120hpf_CFIN_legacy, was analyzed in the positive analysis fitting direction relative to DMSO as the negative control and baseline of activity. Using a type of morphology reporter, gain-of-signal activity can be used to understand changes in developmentals as they relate to the whole embryo. To generalize the intended target to other relatable targets, this assay endpoint is annotated to the zebrafish development intended target family, where the subfamily is caudal fin morphogenesis.
Zebrafish husbandry: Tropical 5D wild-type adult zebrafish were housed in at an approximate density of 1000 per 100 gallon tank at the Sinnhuber Aquatic Research Laboratory, Oregon State University, Corvallis, OR. Each tank was kept at standard laboratory conditions of 28C on a 14-h light/10-h dark photoperiod in fish water consisting of reverse osmosis water supplemented with a commercially available salt (Instant Ocean). Spawning funnels were placed into the tanks the night prior, and embryos were collected and staged. To increase bioavailability, the chorion was enzymatically removed using pronase (63.6mg/ml, >/= 3.5U/mg, Sigma-Aldrich: P5147) at 4 hours post fertilization (hpf) using a custom automated dechorionator.Chemical exposures: Six hpf dechorionated embryos were placed 1 embryo per well in a 96-well plate prefilled with 90 ul of EM using automated embryo placement systems (AEPS). Ten microliters of each row of dilution plate 2 was added to 2 exposure plates. The final DMSO concentration used was 0.64% (vol/vol). Thirty-two embryos were also exposed to 5uM trimethyltin chloride (positive control). Plates were sealed to prevent evaporation and foil covered to reduce light exposure and kept in a 28C incubator. Embryos were statically exposed until 120 hpf. At 24 hpf, embryos were assessed for photomotor response using a custom photomotor response analysis tool (PRAT) and for developmental toxicity endpoints (MO24: mortality at 24 hpf, DP: developmental progression, SM: spontaneous movement, and NC: notochord distortion). At 120 hpf, locomotor activity was measured using Viewpoint Zebralab and assessed for 18 endpoints. Zebrafish acquisition and analysis program (ZAAP), a custom program designed to inventory, acquire, and manage zebrafish data, was used to collect developmental endpoints as either present or absent (i.e., binary responses were recorded). If mortality occurred for an embryo (at either 24 or 120 hpf), the non-mortality endpoints were not measured.

| Compound | outcome | AC50 |
| --- | --- | --- |
| Cc1cccc2ccccc12 | inactive |  |
| O=c1ccc2ccccc2o1 | inactive |  |
| c1ccc(C[n+]2cccc3ccccc32)cc1 | inactive |  |
| CC(C)(c1cc(Br)c(O)c(Br)c1)c1cc(Br)c(O)c(Br)c1 | inactive |  |
| c1ccc2n[nH]nc2c1 | inactive |  |
| CC(O)CC(C)(C)O (stereo not given) | inactive |  |
| CN(C[C@@H](CC[N+]12CCC(C3CCCCC3)(CC1)CC2)c1ccc(Cl)c(Cl)c1)C(=O)c1cc(C(F)(F)F)cc(C(F)(F)F)c1 | inactive |  |
| O=c1[nH]sc2ccccc12 | inactive |  |
| CCCCCCCC[Si](OCC)(OCC)OCC | inactive |  |
| Cc1cn([C@H]2C[C@H](N=[N+]=[N-])[C@@H](CO)O2)c(=O)[nH]c1=O | inactive |  |
| CC/C(=C(/CC)c1ccc(O)cc1)c1ccc(O)cc1 | inactive |  |
| c1ccc2ccccc2c1 | inactive |  |
| CC1(C)NC(=O)N(c2ccc([N+](=O)[O-])c(C(F)(F)F)c2)C1=O | inactive |  |
| CN(C)c1ccc(C(=C2C=CC(=[N+](C)C)C=C2)c2ccc(N(C)C)cc2)cc1 | inactive |  |
| COc1ccc2cc(S(=O)(=O)N[C@H](CC(=O)N[C@H](Cc3ccc(CN4[C@H](C)CCC[C@@H]4C)cc3)C(=O)N(C)C(C)C)c3ccc4c(c3)OCO4)ccc2c1 | inactive |  |
| O=C(Nc1ccc(Cl)cc1)Nc1ccc(Cl)c(Cl)c1 | inactive |  |
| Oc1ccc2ccccc2c1 |  | 10.4 µM (active) |
| CCCCCCCCCCCO | inactive |  |
| O=C(O)c1ccccc1-n1cc(C(=O)O)c(=O)c2cc(Nc3c(F)cc(F)cc3Cl)c(Cl)cc21 | inactive |  |
| CCCCCc1ccc(N)cc1 | inactive |  |

| Compound | outcome | AC50 |
| --- | --- | --- |
| COc1cc(C(=O)NC2CCN(C)CC2)ccc1Nc1ncc2c(n1)N(C1CCCC1)CC(F)(F)C(=O)N2C | inactive |  |
| CC(=O)N1CCN(c2ccc(OC[C@H]3CO[C@](Cn4ccnc4)(c4ccc(Cl)cc4Cl)O3)cc2)CC1 | inactive |  |
| COCC(C)OCC(C)OCC(C)O (stereo not given) | inactive |  |
| Cc1ccc2oc(CN(Cc3ccccc3)C(=O)Nc3c(F)cc(F)cc3F)c(-c3ccc(Cl)cc3)c2c1 | inactive |  |
| O=C(O)Cn1c(=O)n(Cc2ccc(Br)cc2F)c(=O)c2ccc(Cl)cc21 | inactive |  |
| CCN(Cc1cccnc1)C(=O)c1cccc(Cl)c1[C@]1(C)C(=O)N(Cc2ccc(OC)cc2OC)c2ccc(Cl)cc21 | inactive |  |
| O=C1c2ccccc2C(=O)N1CCc1noc(-c2ccc(CN3CCCCCC3)s2)n1 | inactive |  |
| Cc1ccc(C(C)C)cc1 | inactive |  |
| CCCCCCCCCC(=O)O | inactive |  |
| CCCCCCCCN(C)CCCCCCCC | inactive |  |
| O=C(O)Cc1cc(I)c(Oc2ccc(O)c(I)c2)c(I)c1 | inactive |  |
| Cc1c2ccccc2c(C)c2c1ccc1ccccc12 |  | 25.8 µM (active) |
| CN1C(=O)N(c2ccccc2Br)Cc2cnc(Nc3ccc4c(c3)OCC(CO)O4)nc21 (stereo not given) | inactive |  |
| Cc1ncc(CO)c(CO)c1O | inactive |  |
| NC(=O)c1nc(-c2cccc(-c3cc(F)ccc3OCC(F)(F)C(F)(F)F)c2)n[nH]1 | inactive |  |
| Clc1ccccc1C(c1ccccc1)(c1ccccc1)n1ccnc1 | inactive |  |
| CO[C@H]1/C=C/O[C@@]2(C)Oc3c(C)c(O)c4c(O)c(c(/C=N/N5CCN(C)CC5)c(O)c4c3C2=O)NC(=O)/C(C)=C\C=C\[C@H](C)[C@H](O)[C@@H](C)[C@@H](O)[C@@H](C)[C@H](OC(C)=O)[C@@H]1C | inactive |  |
| O=C1CCC(C2CCCCC2)CC1 | inactive |  |
| CCCCOC(=O)c1ccc(O)cc1 |  | 50.2 µM (active) |
| Cc1cc(F)ccc1-c1cc(N2CC[C@@H](O)[C@H]2CO)ncc1N(C)C(=O)C(C)(C)c1cc(C(F)(F)F)cc(C(F)(F)F)c1 | inactive |  |
